Inhibition data for 59 compounds are collected here from PubChem BioAssay AID1671202 (University of Kansas High Throughput Screening Laboratory, 2021).

Several values for one entry are separate records, joined by “and”; a condition that tells them apart may be missing. Identical values can stand only once. Out of some 190,000 compounds screened, about 6,900 (3.6%) were called active. For the sample, actives were picked, then their nearest neighbours and some compounds at random. A number with no mark means an inactive call. No stated cut-off is given here; in the data, active means inhibition above about 50%; inactive means the rest.

Huntingtin (Homo sapiens), sequence (P42858 whole entry, looked up, stated change not applied): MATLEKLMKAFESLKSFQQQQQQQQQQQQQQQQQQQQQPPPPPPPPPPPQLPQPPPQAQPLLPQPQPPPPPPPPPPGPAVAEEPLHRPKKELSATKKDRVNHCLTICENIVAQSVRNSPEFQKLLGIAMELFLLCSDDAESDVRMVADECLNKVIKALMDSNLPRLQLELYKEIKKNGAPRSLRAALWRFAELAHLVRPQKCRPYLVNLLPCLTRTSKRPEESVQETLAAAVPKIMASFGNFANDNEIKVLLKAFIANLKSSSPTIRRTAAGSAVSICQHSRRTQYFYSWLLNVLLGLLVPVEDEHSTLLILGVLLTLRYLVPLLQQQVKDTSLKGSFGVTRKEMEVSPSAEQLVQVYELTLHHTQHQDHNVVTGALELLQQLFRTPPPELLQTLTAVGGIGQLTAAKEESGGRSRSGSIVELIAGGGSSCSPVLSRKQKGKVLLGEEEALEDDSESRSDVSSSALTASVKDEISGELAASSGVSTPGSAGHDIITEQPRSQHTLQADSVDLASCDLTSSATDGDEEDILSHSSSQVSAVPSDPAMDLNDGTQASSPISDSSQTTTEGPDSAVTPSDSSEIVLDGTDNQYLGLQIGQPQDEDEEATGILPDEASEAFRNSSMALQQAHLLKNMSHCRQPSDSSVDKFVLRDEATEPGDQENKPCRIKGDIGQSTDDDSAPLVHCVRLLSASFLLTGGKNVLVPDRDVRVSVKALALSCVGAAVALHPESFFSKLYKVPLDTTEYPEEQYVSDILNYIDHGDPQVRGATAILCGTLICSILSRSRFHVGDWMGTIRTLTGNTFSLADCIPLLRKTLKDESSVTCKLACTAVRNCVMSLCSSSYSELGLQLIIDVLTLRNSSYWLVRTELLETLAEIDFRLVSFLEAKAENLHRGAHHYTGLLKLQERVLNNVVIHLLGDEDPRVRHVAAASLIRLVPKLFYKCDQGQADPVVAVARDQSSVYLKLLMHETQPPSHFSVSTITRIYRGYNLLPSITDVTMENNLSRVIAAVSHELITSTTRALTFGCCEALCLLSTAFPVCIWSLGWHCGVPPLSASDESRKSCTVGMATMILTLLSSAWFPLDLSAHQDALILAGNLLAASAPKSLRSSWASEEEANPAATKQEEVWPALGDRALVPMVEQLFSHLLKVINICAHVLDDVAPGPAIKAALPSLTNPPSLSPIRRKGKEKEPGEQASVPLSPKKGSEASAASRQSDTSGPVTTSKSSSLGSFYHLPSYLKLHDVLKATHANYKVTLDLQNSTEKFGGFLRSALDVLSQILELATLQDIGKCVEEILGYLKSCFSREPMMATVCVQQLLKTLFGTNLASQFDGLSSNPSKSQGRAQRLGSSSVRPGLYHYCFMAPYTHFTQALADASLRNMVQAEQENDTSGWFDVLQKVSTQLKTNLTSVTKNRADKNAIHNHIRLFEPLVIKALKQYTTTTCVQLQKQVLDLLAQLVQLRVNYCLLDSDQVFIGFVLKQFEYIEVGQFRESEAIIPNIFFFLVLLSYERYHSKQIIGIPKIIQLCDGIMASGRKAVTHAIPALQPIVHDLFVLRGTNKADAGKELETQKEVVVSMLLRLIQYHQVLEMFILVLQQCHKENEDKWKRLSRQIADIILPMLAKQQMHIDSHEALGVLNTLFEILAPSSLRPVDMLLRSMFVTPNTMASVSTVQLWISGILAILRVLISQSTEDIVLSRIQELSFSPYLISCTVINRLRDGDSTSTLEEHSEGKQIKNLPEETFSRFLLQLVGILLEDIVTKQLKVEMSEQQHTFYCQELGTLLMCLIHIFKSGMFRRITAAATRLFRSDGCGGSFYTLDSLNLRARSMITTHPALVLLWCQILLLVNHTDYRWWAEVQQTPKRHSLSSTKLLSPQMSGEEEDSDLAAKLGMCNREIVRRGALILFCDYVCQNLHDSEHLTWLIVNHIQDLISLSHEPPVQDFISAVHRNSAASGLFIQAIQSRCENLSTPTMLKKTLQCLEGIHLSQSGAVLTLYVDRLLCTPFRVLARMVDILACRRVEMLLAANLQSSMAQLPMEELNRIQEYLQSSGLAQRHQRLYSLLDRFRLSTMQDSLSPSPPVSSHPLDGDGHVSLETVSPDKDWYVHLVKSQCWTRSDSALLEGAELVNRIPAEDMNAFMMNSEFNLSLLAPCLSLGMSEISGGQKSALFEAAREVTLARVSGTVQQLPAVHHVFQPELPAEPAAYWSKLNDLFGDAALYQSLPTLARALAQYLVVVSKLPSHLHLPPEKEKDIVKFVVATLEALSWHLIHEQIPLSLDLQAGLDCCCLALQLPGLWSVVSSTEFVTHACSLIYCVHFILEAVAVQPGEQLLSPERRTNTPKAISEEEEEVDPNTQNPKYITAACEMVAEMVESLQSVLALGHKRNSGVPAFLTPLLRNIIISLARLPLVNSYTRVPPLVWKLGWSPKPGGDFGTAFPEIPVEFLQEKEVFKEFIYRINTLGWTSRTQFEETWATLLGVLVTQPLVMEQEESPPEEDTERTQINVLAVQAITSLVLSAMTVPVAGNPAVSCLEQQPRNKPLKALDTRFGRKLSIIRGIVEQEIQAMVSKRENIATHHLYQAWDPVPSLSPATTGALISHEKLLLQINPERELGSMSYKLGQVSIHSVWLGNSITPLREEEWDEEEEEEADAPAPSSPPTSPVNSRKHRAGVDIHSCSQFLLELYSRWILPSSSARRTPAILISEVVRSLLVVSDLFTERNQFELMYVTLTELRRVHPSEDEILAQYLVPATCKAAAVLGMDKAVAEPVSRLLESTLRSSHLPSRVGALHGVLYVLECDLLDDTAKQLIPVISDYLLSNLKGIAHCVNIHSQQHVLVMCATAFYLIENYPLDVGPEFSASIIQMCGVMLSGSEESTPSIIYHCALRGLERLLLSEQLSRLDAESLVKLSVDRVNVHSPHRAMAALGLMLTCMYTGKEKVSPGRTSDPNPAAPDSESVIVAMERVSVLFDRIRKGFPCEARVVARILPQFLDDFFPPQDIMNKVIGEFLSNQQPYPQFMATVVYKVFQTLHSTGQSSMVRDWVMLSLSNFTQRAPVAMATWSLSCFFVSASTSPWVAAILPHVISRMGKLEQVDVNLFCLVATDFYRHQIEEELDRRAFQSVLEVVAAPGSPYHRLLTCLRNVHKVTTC

The assay concerns the target Huntingtin (Homo sapiens) (UniProt P42858). As to the kind of experiment: mutant huntingtin-calmodulin interaction inhibitors – biochemical, AlphaScreen, primary screen (AID 1671202).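 Further: 0% = both proteins with DMSO and 100% = one protein alone.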 As to conditions: AlphaScreen His-mHTT/GST-CaM binding, luminescence; at 15 µM, hits give high values. Background: Bead proximity is the source of the signal in Alpha formats.
In general, inhibition refers to the drop in the measured response relative to a control, in per cent. As to `COCc1noc(C2CCCCN2CC(=O)NCc2cccs2)n1` (centres undefined), the inhibition is 0.04%.

With `CCCn1c(C2CCN(C(=O)CCC3CCCC3)C2)nc2cccnc21` (centres undefined), the inhibition was 19.8%. On to `COc1ccc(Br)cc1C(=O)Nc1cc2cccc([N+](=O)[O-])c2oc1=O`, for which the inhibition was -7%. As for `N#Cc1c(-c2ccco2)cc(C2CC2)nc1SCc1ccccc1`, the figure is -5%; as for `COc1cccc(/C=C(\C#N)c2nc3ccc(C)cc3[nH]2)c1OC`, 6.1%; as for `CC(C)(C)C(=O)NC(n1cccnc1=O)C(Cl)(Cl)Cl` (centres undefined), 2%. Take `O=C1OC(c2ccc(Cl)cc2Cl)=N/C1=C\c1ccc(F)cc1`: the inhibition was 2%. As for `O=C(Nc1ccc(N2CCN(Cc3ccc(F)cc3)CC2)nc1)C1CC1`, the figure is 5%; as for `COC(=O)C1CN(CCc2ccccc2)CCS(=O)(=O)N1Cc1ccc(F)cc1` (centres undefined), 50.6% (active). Regarding `O=S(=O)(c1cccc(Cl)c1Cl)N1CCN(c2cc(N3CCCC3)ncn2)CC1`, the inhibition was 2.9%. The same measure for `COc1ccc(N2C(=O)C3CCCN3C2c2cc(OC)c(OC)cc2OC)cc1` (centres undefined): -4.26%; for `O=C(Nc1ccc([N+](=O)[O-])cc1Br)c1cncc(Br)c1`: -1%; for `O=C(CN1N=C(c2ccccc2)CCC1=O)NCCc1ccc(Cl)cc1`: 29%. As to `Cc1ccccc1-c1noc(C2CCCN2C(=O)NCc2ccc(F)cc2)n1` (centres undefined), the inhibition is 68.5% (active). With `O=[N+]([O-])c1ccc(SCCO)c2ncccc12`, the inhibition was 6%. `C=CS(=O)(=O)N(Cc1nnn(Cc2ccccc2)c1Br)[C@H](C(=O)OC)C(C)C`: the inhibition was -13.3%. On to `N#Cc1sc2nc(-c3cccs3)ccc2c1N`, for which the inhibition is 5% and -18.7%. In the case of `O=C(O)c1ccccc1-c1ccccc1C(=O)Nc1cccc2cccnc12`, the inhibition was 8.7%. As for `COCCCNC(=O)c1c(NC(=O)c2ccccc2Cl)sc2c1CCCC2`, the figure is -17.4%. Turning to `COc1ccc(Cl)cc1C(=O)N1CCc2c(nc3cc[nH]n3c2=O)C1`, the inhibition was 9.45%. As for `O=C(CCCn1cccc1)Nc1nc(-c2ccco2)cs1`, the figure is 28.4%; as for `COCCNC(=O)NCCn1ccnc1C`, -11.5%.

Take `COC(=O)C1CN(CC(C)C)CCS(=O)(=O)N1Cc1ccc(F)cc1` (centres undefined): the inhibition was 7.2%. The same measure for `CCN1c2ccc(C)cc2C(=O)NC12CCN(C(=O)c1cccc(C)c1)CC2`: -2.5%; for `O=c1cc(-c2ccccc2F)oc2ccc(Cl)cc12`: -8.7%; for `CC(C)CCNC(=O)C1CC(=O)N(CCc2c[nH]c3ccc(Cl)cc23)C1` (centres undefined): 25.8%. Turning to `CCN1CCN(CC(O)COc2ccc(C34CC5CC(CC(C5)C3)C4)cc2)CC1` (centres undefined), the inhibition was 50.3% (active). Consider `COc1ccc(C(=O)N2CCCC(c3ccnc(Nc4ccccc4)n3)C2)cc1` (centres undefined), for which the inhibition is 69.4% (active). The same measure for `Cc1cc(OCC(=O)Nc2ccc(Cl)cn2)ccc1Cl`: -7%; for `N#Cc1nc(-c2ccco2)oc1N1CCN(C(=O)c2ccccc2F)CC1`: -5.8%. Turning to `Cn1cccc1C(=O)N1CC2CC1CC2NS(=O)(=O)c1cccs1` (centres undefined), the inhibition was 14.1%. As for `O=C(NCCc1ccc(Cl)cc1)c1cnn2c3c(cnc12)CCCC3`, the figure is -0.73%; as for `O=C(c1ccc(F)cc1)N1CCC(c2nc(-c3ccccc3)n[nH]2)CC1`, 12.2%; as for `CC(C)c1nc2c(NC(=O)C3CC3)cccn2n1`, -7.5%. In the case of `Cc1ccc(S(=O)(=O)N2CCC(=O)N([C@H](COCc3ccccc3)Cc3ccccc3)CC2)cc1`, the inhibition is -1.2% and -4%. As for `CCC(=O)Nc1ccc(S(=O)(=O)N2CCN(C)c3ccccc32)cc1`, the figure is -1.8%. In the case of `CCCC(=O)NC(Nc1ccccc1OC)C(Cl)(Cl)Cl` (centres undefined), the inhibition was -3%. The same measure for `O=C(CSc1nc(CC(=O)NCc2cccs2)cc(=O)[nH]1)NCc1ccco1`: 100% (active); for `COC(=O)c1ccc(CN2CCCC2c2cc(C)on2)cc1` (centres undefined): 1.57%; for `O=C(NCCN1CCOCC1)Nc1ccccc1F`: -6.5%. As for `Cc1ccc(C)c(N2CCN(C(=O)c3cc4ccncc4n3C)CC2)c1`, the figure is 48.1%; as for `CC(C)(C)CC(=O)N1CC(C(=O)NC2CC2)C(c2ccc(F)cc2)C1` (centres undefined), -0.9%. As for `Cc1ccc2c(c1)-c1c(ssc1=Nc1ccc(Cl)cc1Cl)C(C)(C)N2`, the figure is 73.7% (active); as for `Cc1ccc(NC(=O)CN2CCN(c3ccccn3)CC2)cc1F`, 2%. `CCN(CC)c1ccc(Nc2nc(-c3sc(C)nc3C)cs2)cc1`: the inhibition was 96.7% (active). The same measure for `CC(=O)Nc1cccnc1-c1ccc(C(=O)NCc2ccccc2)cc1`: -2.7%. The same measure for `CC(=O)NC(c1cccs1)c1cc(Cl)c2cccnc2c1O` (centres undefined): 70% (active) and 100% (active); for `CCC(=O)Nc1cccc(NC(=O)c2ccc(C(C)C)cc2)c1`: 0.3%; for `Cc1ccc(-c2nnc(C(=O)c3ccccc3)o2)cc1`: 0.5%. Turning to `N#CC1=C(N)C(C#N)(C#N)C(c2ccc(C3C4CCCC=C4C(C#N)=C(N)C3(C#N)C#N)cc2)C2CCCC=C12` (centres undefined), the inhibition is 81.2% (active).

Take `O=C1CCCC2=C1C(c1cccc(Br)c1)n1nc(-c3ccccc3)nc1N2` (centres undefined): the inhibition was -1.86%.

For the compound `CCOC(=O)NCCS(=O)(=O)N1CCN(c2ccc(OC)cc2)CC1`, the inhibition was 1.1%. The same measure for `O=C(NCc1cccs1)C1CCN(c2nccn3nc(-c4ccccc4)cc23)CC1`: 18.6%; for `Cc1ccc(OCC(O)CNC2CCCCC2)cc1` (centres undefined): -7.1%. As for `Cc1ccc(CNC(=O)C2CC(=O)N(C3CCCCCCC3)C2)cc1` (centres undefined), the figure is 8.83%; as for `CCN(CC)CC(O)COc1ccc(C23CC4CC(CC(C4)C2)C3)cc1` (centres undefined), 98.6% (active); as for `CCCCN(CC)S(=O)(=O)c1ccc(Cl)cc1`, -36.2%.

As for `CC(C)c1ccc(OCC(=O)Nc2ccccc2[N+](=O)[O-])cc1`, the inhibition is 3.8%. The same measure for `CCCCOc1ccc(C(=O)Nc2nnc(-c3ccncc3)o2)cc1`: 40.2%.
